Results filed as inconclusive are left out. Where a call stands in place of a potency, no number is given. Active and inactive are the calls of the source. Calls follow the shape of the full dose curve.
Potency is read from the fitted curve at half-maximal effect.

The nature of the test: Cytotoxicity counterscreen for inhibitors of SARS-CoV-2 cell entry (AID 1645845). Also: nearly all actives have a fitted effect of over 50% in size. The note with it: cell viability (SARS-CoV-2 entry assay cells); series mostly up to 57.1 µM; activity change, negative = cytotoxicity: at the top concentration. The text has this: Assay Provider: Wei Zheng, Ph.D.
National Center for Advancing Translational Sciences, National Institute of Health, Rockville, MD.
SARS-CoV-2 spike protein, within the viral envelope, mediates viral attachment and infection of host cells. The SARS-CoV-2 spike protein specifically binds to the host receptor ACE2 (Angiotensin-converting enzyme 2). This interaction promotes endocytosis of the viral particle, additional events lead to viral-host cell membrane fusion and release of the viral contents, allowing viral replication.
While SARS-CoV-2 requires BSL-3 facilities for live virus work, pseudo-typed partices (PP) that incorporate SARS-CoV-2 spike proteins without replication elements could facilitate studies on viral entry mechanisms in a BSL-2 setting. This PP cell entry assay could also enable screening of small molecule compound libraries in BSL-2 setting to identify inhibitors of SARS-CoV-2 cell entry. To eliminate false positive compounds, ATP content cytotoxicity assay was screened in the same cell line.
SEQUENCE No. (e.g., 1, 2, 3, etc.); […] (e.g., Cells, Incubation, Reagent, etc.); VALUE and DESCRIPTION.
1. Cells. Seed 1500 HEK293-ACE2 cells (Expi293F with stable expression of human ACE2) in 2 uL/well media (DMEM, 10% FBS, 1x L-glutamine, 1x Pen/Strep, 1 ug/ml puromycin) in white 1536-well assay plates (Greiner #782073).
2. Incubation. Incubate at 37 C with 5% CO2 overnight (~16 h).
3. Compounds. Dispense 23 nL/well compounds in DMSO via pin transfer.
4. Incubation. Incubate for 1 h at 37C 5% CO2.
5. Reagent. Dispense 2 uL/well of media (DMEM, 10% FBS, 1x L-glutamine, 1x Pen/Strep, 1 ug/ml puromycin).
6. Incubation. Incubate at for 48h at 37C 5% CO2
7. Reagent. Dispense 4 uL/well of ATPLite 1step luminescence assay reagent (PerkinElmer #6016739).
8. Incubation. Incubate for 15 min at room temperature.
9. Detection. Read luminescence signal (Viewlux plate reader, PerkinElmer). Data was normalized with wells containing cells as 100%, and wells without cells (media only control) as 0%.
Consider `Cc1c(CCOc2ccc(C(=O)O)cc2)c2cc(Cl)ccc2n1C(c1ccccc1)c1ccccc1`, for which the “activity change, negative = cytotoxicity” value is 1.48% (inactive). The same measure, in the same setting: the figure for `CCc1cccc(CC)c1NC(=O)N1Cc2[nH]nc(NC(=O)c3ccc(N4CCN(C)CC4)cc3)c2C1` is -25% (inactive); for `CCN(c1cc(C#CCN2CCOCC2)cc(C(=O)NCc2c(C)cc(C)[nH]c2=O)c1C)C1CCC(N(C)CCOC)CC1` (stereo not given) it is -7.03% (inactive). In the case of `C[C@H](NCc1ccc(OCc2cccc(F)c2)cc1)C(N)=O`, the compound was called inactive. As to `O=C(O)CCCc1c[nH]c2ccccc12`, the “activity change, negative = cytotoxicity” value was -9.74% (inactive).

Consider `c1cc(OCCN2CCCCC2)cc(-c2n[nH]c3ccc(-c4ncn[nH]4)cc23)c1`, for which the compound was classed as inactive. The same measure, in the same setting: the value for `N#CC(c1ccnc(NCCc2cccnc2)n1)c1nc2ccccc2s1` (stereo not given) was “inactive”.

Consider `CNc1nc(C)nc(N[C@H]2CCC[C@@H](C(=O)NCc3ccc(C#N)cc3C(F)(F)F)C2)n1`, for which the compound was called inactive. In the case of `CCC(NC(C)C)C(O)c1ccc(O)c(O)c1` (stereo not given), the compound was called inactive. `CC(C)C[C@@H](N)[C@H](O)C(=O)N[C@H](C(=O)N[C@H](C(=O)N[C@@H](CC(=O)O)C(=O)O)C(C)C)C(C)C`: the call was inactive.

Consider `Cc1c(-c2ccnn2C)cc(C(=O)NCc2ccc(S(C)(=O)=O)cn2)c(=O)n1-c1cccc(C(F)(F)F)c1`, for which the “activity change, negative = cytotoxicity” value is -15.7% (inactive). In the case of `NCCCNCCCCNC(=O)C(O)NC(=O)CCCCCCN=C(N)N` (stereo not given), the compound was called inactive. Regarding `O=C1NC(=O)C(c2cnc3ccccn23)=C1c1cn2c3c(cccc13)CN(C(=O)N1CCOCC1)CC2`, the “activity change, negative = cytotoxicity” value is -5.11% (inactive).

As to `C[C@H]1COc2c(N3CCN(C)CC3)c(F)cc3c(=O)c(C(=O)O)cn1c23`, the Potency result is “inactive”.

For the compound `CN(C)CCC(c1ccc(Br)cc1)c1ccccn1` (stereo not given), the “activity change, negative = cytotoxicity” value was -2.78% (inactive). The same measure, in the same setting: the figure for `COc1cccc([C@@H](C)NCCCc2ccccc2Cl)c1` is -15.1% (inactive). Turning to `COc1ccc2cc(OCC3(C(=O)O)CN(C(=O)c4ccc(F)cc4)C3)ccc2c1`, the result was inactive.

Turning to `FC(F)(F)c1ccc(Nc2nc3ccc(Oc4ccnc(-c5ncc(C(F)(F)F)[nH]5)c4)cc3[nH]2)cc1`, the compound was called inactive. Take `CC(N[C@H]1CCCC[C@H]1NC(=O)c1ccc(Cl)cc1)c1cccc2ccccc12` (stereo not given in full): the “activity change, negative = cytotoxicity” value is -4.88% (inactive). Consider `Nc1cccc2c1C(=O)N(C1CCC(=O)NC1=O)C2=O` (stereo not given), for which the Potency result is “inactive”.

As for `Nc1ncnc2c1nc(Cl)n2[C@@H]1O[C@H](CO)[C@@H](O)[C@@H]1O`, the “activity change, negative = cytotoxicity” value is -29.8% (inactive). Consider `CS(=O)(=O)c1ccc(C2=C(c3ccccc3)C(=O)OC2)cc1`, for which the Potency result was “inactive”.

Regarding `O=S(=O)(O)CCSSCCS(=O)(=O)O`, the “activity change, negative = cytotoxicity” value is -7.12% (inactive). For the compound `O=C(O)c1ccccc1C(=O)Nc1ccc(-c2ccccc2)cc1`, the “activity change, negative = cytotoxicity” value was 3.19% (inactive). As to `CC(C)=CC[C@@H](O)C1=CC(=O)c2c(O)ccc(O)c2C1=O`, the result was inactive. On the same count and under the same terms, the value for `CC(C(C)N1CC(=O)NC(=O)C1)N1CC(=O)NC(=O)C1` (stereo not given) was “inactive”.

Regarding `N#CC(c1ccc(Cl)cc1)c1c(Cl)cc(-n2ncc(=O)[nH]c2=O)cc1Cl` (stereo not given), the Potency result is “inactive”. As for `O=C(CCCCCCC(=O)Nc1ccc([C@H]2O[C@@H](CSc3nc(-c4ccccc4)c(-c4ccccc4)o3)C[C@@H](c3ccc(CO)cc3)O2)cc1)NO`, the outcome is “inactive [at 11.3 µM]”. As for `O=C1C(c2c(O)[nH]c3ccccc23)=Nc2ccccc21`, the call was inactive.

Consider `N[C@@H](CC(=O)N1CCn2c(nnc2C(F)(F)F)C1)Cc1cc(F)c(F)cc1F`, for which the Potency entry was “inactive”. With `CC(=O)O[C@H]1C(=O)[C@@]2(C)C([C@H](OC(=O)c3ccccc3)[C@]3(O)C[C@H](OC(=O)[C@H](O)[C@@H](NC(=O)c4ccccc4)c4ccccc4)C(C)=C1C3(C)C)[C@]1(OC(C)=O)CO[C@@H]1C[C@@H]2O` (stereo not given in full), the “activity change, negative = cytotoxicity” value was -15.6% (inactive).

With `C[C@H](NC(=O)Cc1cc(F)cc(F)c1)C(=O)N[C@H](C(=O)OC(C)(C)C)c1ccccc1`, the call was inactive. Turning to `CNC1CCC(N(Cc2cccc(-c3ccncc3)c2)C(=O)c2sc3ccccc3c2Cl)CC1` (stereo not given), the Potency is 31.6 µM (active). As for `CN1CC[C@@H](c2c(O)cc(O)c3c(=O)cc(-c4ccc(C(F)(F)F)cc4Cl)oc23)[C@@H]1CO`, the “activity change, negative = cytotoxicity” value is -11.4% (inactive). Consider `CN1CCN2c3ccccc3Cc3ccccc3C2C1` (stereo not given), for which the outcome was inactive. Consider `C=C(C)[C@@H]1CC[C@]2(C)CC[C@]3(C)[C@H](CC[C@@H]4[C@@]5(C)CC[C@H](O)C(C)(C)[C@H]5CC[C@]43C)[C@@H]12`, for which the “activity change, negative = cytotoxicity” value is 2.27% (inactive). Consider `O=C(NOCC(O)CO)c1cc(Br)c(F)c(F)c1Nc1ccc(I)cc1F` (stereo not given), for which the compound was called inactive. Turning to `Cc1ccc(CN2CCNCC2)cc1NC(=O)CNc1ccc(F)c(F)c1`, the compound was called inactive. Regarding `NC[C@H]1O[C@H](O[C@H]2[C@@H](O)[C@@H](O[C@H]3O[C@H](CO)[C@@H](O)[C@H](N)[C@@H]3O)[C@H](N)C[C@@H]2N)[C@H](N)C[C@H]1O`, the outcome was “inactive [at 11.3 µM]”. Take `CCN(C(=O)c1c(O)c2c(Cl)cccc2n(C)c1=O)c1ccccc1`: the Potency result was “inactive”.

The values are drawn from PubChem BioAssay (NCATS).
